Structures are written as SMILES. Active and inactive are the calls of the source. No rule for the calls is given here.

The experiment concerns the target Estrogen receptor (Homo sapiens) (UniProt P03372). As to the kind of experiment: displacement of fluorescent estrogen from ERalpha – cell-based, Cos7 ERalpha-GFP, flow cytometry, primary screen (AID 1211).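 Also: 0% = DMSO vehicle wells and 100% = no E2-Alexa633 signal left.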 The conditions noted are these: fluorescent ligand competition, stronger effect = higher value. For orientation: Flow cytometry measures light scatter and fluorescence of single cells or particles in a stream.

Estrogen receptor (Homo sapiens), sequence (P03372 whole entry, looked up): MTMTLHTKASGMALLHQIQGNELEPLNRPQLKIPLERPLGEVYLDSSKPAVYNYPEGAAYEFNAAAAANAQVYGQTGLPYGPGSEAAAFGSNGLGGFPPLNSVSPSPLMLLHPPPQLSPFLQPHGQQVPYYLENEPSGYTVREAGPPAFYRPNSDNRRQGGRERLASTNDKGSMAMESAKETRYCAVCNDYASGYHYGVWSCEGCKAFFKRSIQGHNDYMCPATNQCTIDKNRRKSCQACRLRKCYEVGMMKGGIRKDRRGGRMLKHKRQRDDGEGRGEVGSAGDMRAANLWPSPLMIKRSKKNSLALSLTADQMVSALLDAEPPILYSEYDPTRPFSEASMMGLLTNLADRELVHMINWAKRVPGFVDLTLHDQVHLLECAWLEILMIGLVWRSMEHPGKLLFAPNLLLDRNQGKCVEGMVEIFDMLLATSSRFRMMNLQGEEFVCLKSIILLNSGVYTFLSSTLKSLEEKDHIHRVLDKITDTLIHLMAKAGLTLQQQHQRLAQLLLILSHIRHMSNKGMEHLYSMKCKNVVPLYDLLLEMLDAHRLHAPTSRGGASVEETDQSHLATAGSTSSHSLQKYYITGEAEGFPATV

On to `C/C=C/COC(=O)c1[nH]c2c(c1C)C(=O)CC(c1ccco1)C2` (stereo not drawn), for which the inhibition of ligand binding is 29% (inactive) (at 10 µM) and 27% (binding inhibition, at 0.1 µM).

As for `O=C(Nc1sc2c(c1C(=O)O)CCC2)c1ccccc1`, the inhibition of ligand binding by setting is: (at 10 µM) 15% (inactive); (binding inhibition, at 0.1 µM) 61%.

Regarding `CC(Oc1ccc(Cl)cc1Cl)C(=O)Nc1ccc2oc(-c3ccncc3)nc2c1` (stereo not drawn), the inhibition of ligand binding by setting is: (at 10 µM) 48% (inactive); (binding inhibition, at 0.1 µM) 40%.

For the compound `Cn1c(C(=O)Nc2ccc3c(c2)OCO3)cc2c(=O)n(C)c3ccccc3c21`, the inhibition of ligand binding by setting is: (at 10 µM) 26% (inactive); (binding inhibition, at 0.1 µM) 15%.

Turning to `COc1ccccc1-c1nnc2n1N=C(c1ccc(O)c(O)c1)CS2`, the inhibition of ligand binding reads like this: (at 10 µM) 46% (inactive); (binding inhibition, at 0.1 µM) 10%.

As to `COc1ccc2c(c1)[nH]c1c(=O)n(N)cnc12`, the inhibition of ligand binding runs as follows: (at 10 µM) 55% (inactive); (binding inhibition, at 0.1 µM) 20%.

As for `Oc1ccccc1-c1nnc(SCCN2CCOCC2)n1Cc1ccccc1`, the inhibition of ligand binding runs as follows: (at 10 µM) 32% (inactive); (binding inhibition, at 0.1 µM) 44%.

Regarding `O=S(=O)(NCCc1csc(-c2cccnc2)n1)c1ccc(Cl)s1`, the inhibition of ligand binding (at 10 µM) is 72% (active) and the inhibition of ligand binding (binding inhibition, at 0.1 µM) came out at 35%.

Turning to `CCN(CC)c1ccc2c(c1)oc(=O)c1c(Cl)cc(=O)oc12`, the inhibition of ligand binding was 23% (inactive) (at 10 µM) and 4% (binding inhibition, at 0.1 µM).

As for `O=C(c1cc2ncc(Br)cn2n1)N1CCN(C(=O)c2ccco2)CC1`, the inhibition of ligand binding runs as follows: (at 10 µM) 2% (inactive); (binding inhibition, at 0.1 µM) 15%.

For `O=c1oc2c(O)c(O)cc3c(=O)oc4c(O)c(O)cc1c4c23`, the inhibition of ligand binding is, setting by setting: (at 10 µM) 0% (inactive); (binding inhibition, at 0.1 µM) 4%.

As to `Cc1noc(C)c1COC(=O)c1cc2c3ccccc3n(C)c2s1`, the inhibition of ligand binding was 41% (inactive) (at 10 µM) and 33% (binding inhibition, at 0.1 µM).

For `Cc1oc(-c2ccc(Cl)cc2)cc1-c1nn2c(-c3ccoc3C)nnc2s1`, the inhibition of ligand binding (at 10 µM) is 68% (active) and the inhibition of ligand binding (binding inhibition, at 0.1 µM) was 34%.

With `O=C(O)C1OC(Oc2c(-c3ccc(O)c(O)c3)oc3cc(O)cc(O)c3c2=O)C(O)C(O)C1O` (stereo not drawn), the inhibition of ligand binding is, setting by setting: (at 10 µM) 0% (inactive); (binding inhibition, at 0.1 µM) 62%.

With `Cc1cc(O)ccc1C1(c2ccc(O)cc2C)OC(=O)c2ccccc21`, the inhibition of ligand binding reads like this: (at 10 µM) 28% (inactive); (binding inhibition, at 0.1 µM) 64%.

On to `O=C(CSc1nnnn1-c1ccccc1)Nc1nsc(-c2ccc(Cl)cc2)n1`, for which the inhibition of ligand binding was 47% (inactive) (at 10 µM) and 8% (binding inhibition, at 0.1 µM).

Consider `Nc1ccc2nc(-c3ccc(Cl)cc3)[nH]c2c1`, for which the inhibition of ligand binding runs as follows: (at 10 µM) 41% (inactive); (binding inhibition, at 0.1 µM) 30%.

As for `CC(=O)Nc1ccc(OC(=O)CC2SC(=O)NC2=O)cc1` (stereo not drawn), the inhibition of ligand binding is, setting by setting: (at 10 µM) 51% (inactive); (binding inhibition, at 0.1 µM) 60%.

In the case of `Nc1nc(-c2ccc3c(c2)NC(=O)CO3)cs1`, the inhibition of ligand binding by setting is: (at 10 µM) 32% (inactive); (binding inhibition, at 0.1 µM) 12%.

With `c1ccc(Cc2nnc3sc(-c4ccco4)nn23)cc1`, the inhibition of ligand binding is 34% (inactive) (at 10 µM) and 12% (binding inhibition, at 0.1 µM).

On to `CCOC(=O)Cn1cnc2sc3c(c2c1=O)CCC3`, for which the inhibition of ligand binding is, setting by setting: (at 10 µM) 23% (inactive); (binding inhibition, at 0.1 µM) 13%.

As for `Cc1cc(-c2ccccc2)nc2cc(C(N)=O)nn12`, the inhibition of ligand binding reads like this: (at 10 µM) 42% (inactive); (binding inhibition, at 0.1 µM) 5%.

On to `N#Cc1c(NCCN)nc(NCc2ccccc2)c2c1CCN(Cc1ccccc1)C2`, for which the inhibition of ligand binding is 65% (inactive) (at 10 µM) and 15% (binding inhibition, at 0.1 µM).

On to `Cc1ccc(C(=O)N/N=C/c2ccc([N+](=O)[O-])s2)cc1`, for which the inhibition of ligand binding runs as follows: (at 10 µM) 40% (active); (binding inhibition, at 0.1 µM) 73%.

As for `Cc1ccc(-c2nnc(-c3ccc(NC(=O)c4ccco4)cc3)o2)cc1`, the inhibition of ligand binding reads like this: (at 10 µM) 0% (inactive); (binding inhibition, at 0.1 µM) 8%.

Turning to `O=C(Cc1cccs1)Nc1ccc(S(=O)(=O)N2CCCCC2)cc1`, the inhibition of ligand binding is, setting by setting: (at 10 µM) 32% (inactive); (binding inhibition, at 0.1 µM) 22%.

On to `CCOC(=O)c1cc2c(c(CSc3nc4ccccc4c(=O)n3Cc3ccco3)c1)OCOC2`, for which the inhibition of ligand binding by setting is: (at 10 µM) 46% (inactive); (binding inhibition, at 0.1 µM) 18%.

For `COc1ccc(C2Nc3ccccc3C(=O)N2c2ccc(C)cc2)cc1Cn1cc([N+](=O)[O-])cn1` (stereo not drawn), the inhibition of ligand binding is, setting by setting: (at 10 µM) 26% (inactive); (binding inhibition, at 0.1 µM) 7%.

Consider `O=C1c2ccccc2C(=O)N1/N=C/c1ccc(O)c(O)c1`, for which the inhibition of ligand binding is 32% (inactive) (at 10 µM) and 23% (binding inhibition, at 0.1 µM).

`NC(=O)c1oc2ccccc2c1NC(=O)c1nc2ccccc2s1`: the inhibition of ligand binding runs as follows: (at 10 µM) 43% (inactive); (binding inhibition, at 0.1 µM) 4%.

In the case of `O=S(=O)(c1cccc(-c2cn3cccnc3n2)c1)N1CCCCCC1`, the inhibition of ligand binding was 25% (inactive) (at 10 µM) and 48% (binding inhibition, at 0.1 µM).

`CCC(Sc1ncnc2sc(C)c(C)c12)C(=O)OC` (stereo not drawn): the inhibition of ligand binding runs as follows: (at 10 µM) 38% (inactive); (binding inhibition, at 0.1 µM) 30%.

Take `COc1cc(/C=N/N2CCN(C3c4ccccc4-c4ccccc43)CC2)ccc1O`: the inhibition of ligand binding runs as follows: (at 10 µM) 36% (inactive); (binding inhibition, at 0.1 µM) 15%.

Regarding `O=C(/C=C/c1ccc(O)cc1)c1ccc(O)cc1O`, the inhibition of ligand binding is 62% (inactive) (at 10 µM) and 18% (binding inhibition, at 0.1 µM).

With `O=C(NNC(=O)c1ccc(SCC2CCCO2)c([N+](=O)[O-])c1)c1ccc(Cl)c([N+](=O)[O-])c1` (stereo not drawn), the inhibition of ligand binding (at 10 µM) is 35% (inactive) and the inhibition of ligand binding (binding inhibition, at 0.1 µM) amounted to 45%.

On to `CC(=O)N1c2ccc(Cl)cc2C2C=CCC2C1c1cccc2ccccc12` (stereo not drawn), for which the inhibition of ligand binding is, setting by setting: (at 10 µM) 0% (inactive); (binding inhibition, at 0.1 µM) 13%.

Regarding `Cc1ccc(-c2nn(-c3ccccc3)cc2CSC(=N)N)cc1`, the inhibition of ligand binding by setting is: (at 10 µM) 26% (inactive); (binding inhibition, at 0.1 µM) 39%.

As to `O=C(Cc1ccc(S(=O)(=O)N2CCOCC2)s1)Nc1nc2c(s1)CCCC2`, the inhibition of ligand binding reads like this: (at 10 µM) 46% (inactive); (binding inhibition, at 0.1 µM) 32%.

On to `Cc1oc2c(C)c(O)ccc2c(=O)c1-c1ccc2ccccc2n1`, for which the inhibition of ligand binding (at 10 µM) is 20% (active) and the inhibition of ligand binding (binding inhibition, at 0.1 µM) stood at 70%.

For the origin of these results see PubChem BioAssay AID1211 (NMMLSC, 2008).
